Screening data (PubChem BioAssay)
TRHR enhancer-1: allosteric enhancers of human TRH receptor; P34981; TRHR cells, fluo-8 calcium fluorescence, EC20 TRH enhancement; enhancement, % at 2 µM; 0.66% of 360,000 active; in the data active = enhancement above about 30%
Target sequence (P34981 whole entry, looked up): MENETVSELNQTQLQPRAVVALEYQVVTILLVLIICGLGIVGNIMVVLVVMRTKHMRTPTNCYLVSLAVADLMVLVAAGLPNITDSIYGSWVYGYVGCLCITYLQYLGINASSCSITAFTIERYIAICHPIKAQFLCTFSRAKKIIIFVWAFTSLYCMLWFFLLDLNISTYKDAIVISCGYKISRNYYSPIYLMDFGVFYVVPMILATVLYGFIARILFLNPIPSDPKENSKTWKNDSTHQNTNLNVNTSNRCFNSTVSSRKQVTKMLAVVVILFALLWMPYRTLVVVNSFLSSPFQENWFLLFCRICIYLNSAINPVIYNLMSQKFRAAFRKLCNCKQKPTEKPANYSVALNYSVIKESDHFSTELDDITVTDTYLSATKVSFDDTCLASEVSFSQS
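Enhancer read-out: after compound pinning and an initial kinetic agonist-mode read, an EC20 of TRH (10 nM final) was injected and fluo-8 calcium signal (Ex 480/Em 530) followed at 1 s/cycle for 100 cycles in TRHR-expressing cells.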
GLP1R inv ag: inverse agonists of human GLP-1 receptor | HEK293 GLP-1R CRE-luciferase, luminescence, 24 h; GLP-1R form is constitutively active | P43220 | 1.6% of 410,000 active | Potency, µM (doses to about 38.3 µM), most hits filed as inhibitors; note: nearly all actives have a fitted effect of over 55% in size
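Seeding at 200 cells/uL, 12 h culture, 24 hr compound treatment, then luciferase reagent and a luminescence read; cells are HEK293 stably expressing a constitutively active GLP-1R plus cAMP-responsive luciferase.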
HEK293 tox: cytotoxic in the GLP-1 receptor inverse agonist counter-screen | HEK293 cAMP-luciferase reporter cells, luminescence, 24 h | Potency, µM (top dose mostly 38.3 µM), most hits filed as inhibitors | 0.13% of 410,000 active;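 note: loss of luciferase light is scored as toxicity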
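Step one: seed cells (200 cells/uL, DMEM with 10% Nu serum, 1% pen-strep). Step two: 12-hour incubation at 37 deg C. Step three: pin 23 nL compound, incubate 24 hr. Step four: add luciferase reagent, read luminescence 12 min later.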
PTHR1 ag: PTHR1 (human) receptor agonism; Q03431; HEK293 GP2 PTHR1 cells, GloSensor cAMP luminescence, 1 h; Potency, µM (top dose mostly 115 µM), actives largely listed as activators; 0.075% of 410,000 active; AID 743266; note: nearly all actives have a fitted effect of over 55% in size
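HEK-293-derived GP2 cells expressing PTHR1 and a GloSensor cAMP reporter, 3,000/well, plated overnight, given luciferin plus IBMX (each 0.5 mM as added) for 1 h at 37 °C, then compound for 1 h at 37 °C. Luminescence was read after 15 min at room temperature.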
GLP1R ag: GLP-1 receptor (human) agonism; HEK293 GLP-1R CRE-luciferase, luminescence, 4-6 h; cells express a hypersensitive GLP-1R form; AID 624172; Potency, µM (top dose mostly 45.6 µM), actives largely listed as activators; P43220; 0.007% of 380,000 active
TRHR agonist-1: activates the human TRH receptor | activation, % at 2 µM | 0.18% of 360,000 active | AID 493084 | TRHR cells, calcium flux fluo-8, FDSS agonist mode | P34981; in the data active = activation above about 30%
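In this calcium-flux screen, cells bearing human TRHR are dye-loaded with fluo-8, baselined for 10 cycles, then exposed to library compounds; positive kinetic calcium responses during the agonist phase mark hits, with TRH as control.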
TRHR enhancer-2: human TRH receptor allosteric enhancement confirmation; TRH receptor cell assay, enhancer confirmation qHTS; AID 493076; 970 tested, under 10 active; shares compounds with TRHR enhancer-1; activity change, negative = inhibition, % at 46.1 µM;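 note: compound effect scored on response to added TRH at EC20 of 10 nM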
TRHR agonist-2: human TRH receptor agonism confirmation | TRHR-expressing cells, agonist activation read-out | Potency, µM (doses to about 46.1 µM), actives largely listed as activators | shares compounds with TRHR enhancer-1 | AID 493078 | 8% of 970 active; note: nearly all actives have a fitted effect of over 75% in size
Numbers stand for hits; - = inactive; ? = inconclusive; . = no result given. Only some compounds are listed: those with a hit (about 2.4% of all), similar ones and a draw of the others. Unless noted, calls come from the whole dose curve; as a rule, active = well fitted curve in the direction sought with a large enough effect; inconclusive = small, poorly fitted or top-dose-only effect, or another doubt; inactive = no such curve, though single readings can be large; an effect the other way counts as inactive or inconclusive.

SMILES	TRHR enhancer-1	GLP1R inv ag	HEK293 tox	PTHR1 ag	GLP1R ag	TRHR agonist-1	TRHR enhancer-2	TRHR agonist-2
COC(=O)c1ccccc1NC(=O)c1ccc(COc2ccc3c(c2)CCC3)cc1	-	-	-	-	-	-	.	.
Cc1ccc(NC(=O)CCCCCCCCCCC2COCCO2)c(C)c1 (configuration not stated)	-	-	-	-	-	-	.	.
CCOC(=O)N1CCN(Cc2nc(Cc3cccc(F)c3)no2)CC1	-	-	-	-	-	-	.	.
CC1CCCC(C)N1C(=O)CN1C(=O)NC2(CCOc3ccccc32)C1=O (configuration not stated)	45.4	?	-	-	-	-	-	-
O=C(Nc1nnc(SCc2ccc(F)cc2)s1)C1=COCCO1	42.7	-	-	-	-	-	-	-
COc1ccccc1CNC(=O)N1CCN(S(=O)(=O)c2ccc(C)cc2)CC1	42.4	-	-	-	-	-	-	-
COc1cc(OC)c(OC)cc1/C=C1\Oc2cc(OS(C)(=O)=O)ccc2C1=O	-	-	-	-	-	37.6	-	?
O=C(CSc1nnc(-c2ccncc2)n1Cc1ccco1)OC1CCCCC1	-	-	-	-	-	-	.	.
O=C(N/N=C/c1c(O)n(-c2ccc(Cl)cn2)c(=O)c2ccccc12)c1ccncc1	-	-	-	-	-	38.2	-	20.6µM
O=C(c1ccc2c(c1)OCCO2)N1CCN(Cc2c(F)cccc2Cl)CC1	-	?	-	-	-	-	.	.
CCC1=Nc2cc(C(=O)NC3CCCC3)ccc2Sc2ccc(Cl)cc21	-	?	?	-	.	-	.	.
O=C(c1csc(Nc2ccccc2Cl)n1)N1CCCC1	-	-	-	-	-	-	.	.
Cc1ccccc1NC(=O)c1ccc(S(=O)(=O)N(C)C)cc1	45.4	-	-	-	-	-	-	-
Cc1nn(CC(=O)Nc2ccccn2)c(C)c1[N+](=O)[O-]	-	-	-	-	-	-	.	.
CC(C)CCNC(=S)Nc1ccccn1	-	?	?	-	?	-	.	.
COc1cc(/C=C/c2nc3ccccc3s2)cc(OC)c1O	-	-	-	-	-	32.5	-	?
CCOC(=O)c1ccc(-n2c(CN3CCC(O)CC3)nc3ccc([N+](=O)[O-])cc3c2=O)cc1	-	-	-	-	-	-	.	.
CC(C)[C@H](NC(=O)c1c(F)cccc1F)C(=O)OCC(=O)NC(=O)NC1CCCC1	55.4	-	-	-	-	-	-	-
COc1ccc(CN2CCN(C(C)C(=O)N(C)Cc3cccc(F)c3)CC2)cc1OC (configuration not stated)	-	-	-	-	-	-	.	.
CN(C)S(=O)(=O)c1ccc(C(=O)Nc2ccccc2[N+](=O)[O-])cc1	-	-	-	-	-	-	.	.
C/C(=N/Nc1ccc([N+](=O)[O-])cc1)c1c[nH]c2ccccc12	-	2.51µM	-	-	-	34.9	-	?
CN(C)C(=O)/C(=C/c1cn(-c2ccccc2)nc1-c1cccc([N+](=O)[O-])c1)NC(=O)c1ccccc1	42.9	-	-	-	-	-	-	-
COc1ccc2c(=O)c(-c3ccccc3C)c(C)oc2c1	-	?	-	-	-	-	.	.
COc1ccc(C(=O)Oc2ccc(/C=N/NC(=O)c3ccccc3OC)cc2[N+](=O)[O-])cc1	50.9	-	-	-	-	-	-	-
O=C(Nc1ccc(Cl)cc1)Nc1ccccc1C(=O)O	-	?	-	-	-	-	.	.
SMILES	TRHR enhancer-1	GLP1R inv ag	HEK293 tox	PTHR1 ag	GLP1R ag	TRHR agonist-1	TRHR enhancer-2	TRHR agonist-2
Cc1cc(C)c(C(=O)Nc2cccc(F)c2)c(Cl)n1	-	-	-	-	-	-	.	.
O=S(=O)(c1ccc(Cl)cc1)c1nc(-c2ccco2)oc1SCc1ccccc1F	-	?	-	-	.	-	.	.
Cc1nn(CCCC(=O)Nc2ccccn2)c(C)c1[N+](=O)[O-]	47.2	-	-	-	-	-	-	-
CCN1C(=O)N/C(=C/c2ccc(C)o2)C1=O	-	-	-	-	-	-	.	.
O=C(COC(=O)CNC(=O)c1ccc(Br)cc1)Nc1nnc(-c2ccccc2)o1	-	-	-	-	-	-	.	.
Cc1ccc(CNC(=O)c2cccc3c2C(=O)c2ccc(N4CCCCC4)cc2S3(=O)=O)cc1	-	-	-	-	-	35.8	-	20.6µM
COc1ccccc1C(=O)Oc1ccc2c(c1)O/C(=C\c1ccncc1)C2=O	-	-	-	-	-	-	-	?
c1coc(CNc2nc(N3CCCCC3)nc3ccccc23)c1	-	?	?	-	-	-	.	.
Cc1[nH]n(-c2ccccc2)c(=O)c1C=NC1CCCCC1	43.9	-	-	-	-	-	-	-
COc1ccc(Cl)cc1C(=O)Nc1ccc(CN2CCCCC2)cc1	64.3	?	-	-	-	-	-	-
Cc1ccc(S(=O)(=O)N2CCOCC2)cc1NC(=O)COC(=O)CNC(=O)c1ccc(Oc2ccccc2)cc1	-	-	-	-	-	-	.	.
Cn1c(=O)[nH]c(=O)c2c1nc(NCc1ccccc1)n2Cc1ccc(F)cc1	48.3	-	-	-	-	-	-	-
O=C(/C=C\Nc1ccc2c(c1)OCO2)c1ccc(Cl)s1	-	-	-	-	-	-	.	.
CCC(C(=O)Nc1ccccc1)c1ccccc1 (configuration not stated)	-	?	-	-	-	-	.	.
O=C(N/N=C/c1ccc(Cl)cc1)Nc1ccccc1	-	-	-	?	-	-	.	.
Brc1ccccc1-c1nnc(COc2cccc3cccnc23)o1	-	-	-	-	-	-	.	.
CN(C(=O)c1cccc(NC(=O)c2ccco2)c1)c1ccccc1	-	-	-	-	-	34.1	-	-
O=C(COn1nnc2ccc(S(=O)(=O)N3CCOCC3)cc21)NCCc1ccccc1	-	-	-	-	-	-	.	.
O=C(CSc1nc2ccc(Cl)cc2[nH]1)Nc1ccc2[nH]c(=O)[nH]c2c1	-	-	-	-	-	-	.	.
CCOc1cc(N2CCOCC2)c(OCC)cc1NC(=O)CSc1ccccc1C(=O)O	-	-	-	-	-	-	.	.
